Test results taken from PubChem BioAssay (NCATS).
Where “and” joins values, the source holds several entries; their conditions need not be identical. Equal values may be shown once. Inconclusive results are not listed. Some structures have more than one record in an assay (separate samples or runs), and their calls can disagree. Calls of active or inactive are those of the source. The call rests on the fitted dose curve; in most records, active means well fitted cell-killing curve with a large enough effect; inconclusive means small, poorly fitted or top-dose-only effect, or effect the other way; inactive means no such curve, though single readings can be large or run the other way.

Assay: Viability qHTS for spleen associated tyrosine kinase inhibitor (SYKi) naive MV4-11 cells (AID 1963823); further: nearly all actives have a fitted effect of over 40% in size
Details: MV4-11 AML viability, CellTiter-Glo luminescence, 72 h; series mostly up to 45 µM; viability (% of control): at the top concentration
Method in brief: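 CellTiter-Glo luminescence, 10 min room-temperature incubation, gave viability. Cells: naive MV4-11 (500/well), treated 72 hr at 37 C, 5% CO2.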
Potency means the concentration at half of the fitted maximal effect.

Row | Structure (SMILES) | viability (% of control) | Potency
1 | C[C@]12C=CC(=O)C=C1[C@@H](F)C[C@@H]1[C@@H]2[C@@H](O)C[C@@]2(C)[C@H]1CC[C@]2(O)C(=O)CO | 113% (inactive) | –
2 | C/C(=N/NC(=O)c1ccncc1)C(=O)O | 85.2% (inactive) | –
3 | CC(=O)N[C@@H](CC(C)C)C(=O)O | 93.5% (inactive) | –
4 | COc1cccc(Nc2ncnn3ccc(CN4CC[C@@H](N)[C@H](O)C4)c23)c1 | – | 0.0411 µM (active)
5 | C=C[C@H]1CN2CC[C@H]1C[C@@H]2[C@@H](O)c1ccnc2ccc(OC)cc12 | 74.7% (inactive) | –
6 | [O-][n+]1cccc(CO)c1 | 111% (inactive) | –
7 | CC(=O)NC(CS)C(=O)O (stereo not given) | 90.1% (inactive) | –
8 | Nc1ncnc2c1c(-c1cccc(OCc3ccccc3)c1)cn2C1CC(CN2CCCC2)C1 (stereo not given) | – | 0.517 µM (active)
9 | Nc1c2c(nc3c1CCC3)CCCC2 | 74.2% (inactive) | –
10 | Cc1cc2c(C(C)C)c(O)c(O)c(C=O)c2c(O)c1-c1c(C)cc2c(C(C)C)c(O)c(O)c(C=O)c2c1O | – | 6.61 µM (active)
11 | COc1cc(OC)c(/C=C/S(=O)(=O)Cc2ccc(OC)c(NCC(=O)O)c2)c(OC)c1 | – | 92 nM (active) and 105 nM (active)
12 | O=C(OOC(=O)c1ccccc1)c1ccccc1 | 83.5% (inactive) | –
13 | c1cn2cc(-c3ccc4cn[nH]c4c3)nc(Nc3ccc(N4CCOCC4)cc3)c2n1 | – | 0.651 µM (active)
14 | CCOC(=O)C1=C(C)NC(C)=C(C(=O)OCC)C1c1ccccc1/C=C/C(=O)OC(C)(C)C | – | 9.44 µM (active)
15 | C[C@H](CN(C)C)Oc1nc(Nc2cc3cccc(Cl)c3cn2)cnc1C#N | – | 259 nM (active) and 934 nM (active)
16 | COc1cc(C)[nH]c(=O)c1CN1CCc2c(Cl)cc([C@H](OC)C3COC3)c(Cl)c2C1=O | 93.2% (inactive) | –
17 | Clc1cc2c(NC3CCCC3)nnc(-c3ccncc3)c2cc1Cl | – | inactive and 18.6 µM (active)
18 | CCCCC1(COC(=O)CCC(=O)O)C(=O)N(c2ccccc2)N(c2ccccc2)C1=O | 87.6% (inactive) | –
19 | CN1CCN(C2CCC(n3cc(-c4ccc(Oc5ccccc5)cc4)c4c(N)ncnc43)CC2)CC1 (stereo not given) | – | 0.0231 µM (active)
20 | CC(C)NCC(O)c1cc(O)cc(O)c1 (stereo not given) | 71.6% (inactive) | –

Row | Structure (SMILES) | viability (% of control) | Potency
21 | O=C(CCOCCOCCOCCOCCC(=O)Nc1c(I)cc(I)c(C(=O)O)c1I)Nc1c(I)cc(I)c(C(=O)O)c1I | 86.6% (inactive) | –
22 | N[C@@H]1CN(c2c(F)cc3c(=O)c(C(=O)O)cn([C@@H]4C[C@@H]4F)c3c2Cl)CC12CC2 | 60.4% (inactive) | –
23 | Cc1onc(-c2c(Cl)cccc2Cl)c1C(=O)Cl | 75.5% (inactive) | –
24 | C=CC(=O)Nc1cc(Nc2nccc(-c3cn(C)c4ccccc34)n2)c(OC)cc1N(C)CCN(C)C | – | 1.46 µM (active)
25 | CCCCCCCCCCCCCCCC[N+](C)(C)CCN(Cc1ccc(OC)cc1)c1ncccn1 | – | 2.66 µM (active)
26 | O=C(NO)c1ccc(C2=Nc3ccccc3Oc3ccccc32)cc1 | – | 3.32 µM (active)
27 | O=C(NCCCNC(=O)c1ccc[nH]c1=O)c1cc(-c2ccccc2)on1 | – | 4.68 µM (active)
28 | O=C(O)CCC(=O)c1ccc(-c2ccccc2)cc1 | 71.9% (inactive) | –
29 | CNC(=O)c1cccc2cc(Oc3ccnc4cc(OCC5(N)CC5)c(OC)cc34)ccc12 | – | 13 µM (active)
30 | Nc1ccc(S(=O)(=O)c2ccc(N)cc2)cc1 | 91.9% (inactive) | –
31 | CN(C)CCOc1ccc(-c2nc(-c3ccc4c(c3)CC/C4=N\O)c(-c3ccncc3)[nH]2)cc1 | – | 7.42 µM (active)
32 | Cc1cc(OCCCc2c3n(c4c(-c5c(C)nn(C)c5C)c(Cl)ccc24)[C@H](C)CN(c2cn(C)c4ccc(C(=O)O)cc24)C3=O)cc(C)c1Cl | – | 0.742 µM (active)
33 | C[C@@H]1O[C@@H](OC[C@H]2O[C@@H](Oc3c(-c4ccc(O)c(O)c4)oc4cc(O)cc(O)c4c3=O)[C@H](O)[C@@H](O)[C@@H]2O)[C@H](O)[C@H](O)[C@H]1O | 71.2% (inactive) | –
34 | C=CC(=O)Nc1cccc(Nc2nc(Nc3ccc(NC4CN(CCF)C4)cc3OC)ncc2C(F)(F)F)c1 | – | 1.3 µM (active) and 662 nM (active)
35 | CC1=C(/C=C/C(C)=C/C=C/C(C)=C/C(=O)O)C(C)(C)CCC1 | – | 668 nM (active) and 132 nM (active)
36 | Nc1ccc(O)c([N+](=O)[O-])c1 | 72.9% [at 91.9 µM] (inactive) | –
37 | O=C1OC(COc2ccccc2[N+](=O)[O-])CC1Cc1ccccc1 (stereo not given) | 71.4% (inactive) | –
38 | CC(C)=CCC/C(C)=C/CO | 58% (inactive) | –
39 | O=S(=O)(O)c1cc(I)c(O)c2ncccc12 | – | 0.015 µM (active)
40 | CC(C)(C)CC(C)(C)c1ccc(O)c(-n2nc3ccccc3n2)c1 | 71.4% (inactive) | –

Assay: Viability qHTS for spleen associated tyrosine kinase inhibitor (SYKi) drug resistant MV4-11 cells (AID 1963824); further: nearly all actives have a fitted effect of over 35% in size
Details: SYKi-resistant MV4-11 viability, CellTiter-Glo, 72 h; series mostly up to 45 µM; viability, % of control: at the top concentration
Method in brief: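 SYK-inhibitor-resistant MV4-11 AML cells were seeded at 500 per well onto compound and cultured 72 hours (37 °C, 5% CO2). CellTiter-Glo was then added, and after 10 min at room temperature, luminescence gave viability.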

Row | Structure (SMILES) | viability, % of control | Potency
41 | C[C@]12C=CC(=O)C=C1[C@@H](F)C[C@@H]1[C@@H]2[C@@H](O)C[C@@]2(C)[C@H]1CC[C@]2(O)C(=O)CO | 79.9% (inactive) | –
42 | C/C(=N/NC(=O)c1ccncc1)C(=O)O | 80.2% (inactive) | –
43 | CC(=O)N[C@@H](CC(C)C)C(=O)O | 108% (inactive) | –
44 | COc1cccc(Nc2ncnn3ccc(CN4CC[C@@H](N)[C@H](O)C4)c23)c1 | – | 0.184 µM (active)
45 | C=C[C@H]1CN2CC[C@H]1C[C@@H]2[C@@H](O)c1ccnc2ccc(OC)cc12 | 84.2% (inactive) | –
46 | [O-][n+]1cccc(CO)c1 | 106% (inactive) | –
47 | CC(=O)NC(CS)C(=O)O (stereo not given) | 93.9% (inactive) | –
48 | Nc1ncnc2c1c(-c1cccc(OCc3ccccc3)c1)cn2C1CC(CN2CCCC2)C1 (stereo not given) | – | 1.3 µM (active)
49 | Nc1c2c(nc3c1CCC3)CCCC2 | 85.5% (inactive) | –
50 | Cc1cc2c(C(C)C)c(O)c(O)c(C=O)c2c(O)c1-c1c(C)cc2c(C(C)C)c(O)c(O)c(C=O)c2c1O | – | 4.68 µM (active)
51 | COc1cc(OC)c(/C=C/S(=O)(=O)Cc2ccc(OC)c(NCC(=O)O)c2)c(OC)c1 | – | 51.7 nM (active) and 118 nM (active)
52 | O=C(OOC(=O)c1ccccc1)c1ccccc1 | 104% (inactive) | –
53 | c1cn2cc(-c3ccc4cn[nH]c4c3)nc(Nc3ccc(N4CCOCC4)cc3)c2n1 | – | 820 nM (active) and 1.32 µM (active)
54 | CCOC(=O)C1=C(C)NC(C)=C(C(=O)OCC)C1c1ccccc1/C=C/C(=O)OC(C)(C)C | – | 4.73 µM (active)
55 | C[C@H](CN(C)C)Oc1nc(Nc2cc3cccc(Cl)c3cn2)cnc1C#N | – | 411 nM (active) and 934 nM (active)
56 | COc1cc(C)[nH]c(=O)c1CN1CCc2c(Cl)cc([C@H](OC)C3COC3)c(Cl)c2C1=O | 91.9% (inactive) | –
57 | Clc1cc2c(NC3CCCC3)nnc(-c3ccncc3)c2cc1Cl | – | 13.2 µM (active)
58 | CCCCC1(COC(=O)CCC(=O)O)C(=O)N(c2ccccc2)N(c2ccccc2)C1=O | 83.9% (inactive) | –
59 | CN1CCN(C2CCC(n3cc(-c4ccc(Oc5ccccc5)cc4)c4c(N)ncnc43)CC2)CC1 (stereo not given) | – | 58 nM (active) and 74.2 nM (active)
60 | CC(C)NCC(O)c1cc(O)cc(O)c1 (stereo not given) | 82.4% (inactive) | –

Row | Structure (SMILES) | viability, % of control | Potency
61 | O=C(CCOCCOCCOCCOCCC(=O)Nc1c(I)cc(I)c(C(=O)O)c1I)Nc1c(I)cc(I)c(C(=O)O)c1I | 76.4% (inactive) | –
62 | N[C@@H]1CN(c2c(F)cc3c(=O)c(C(=O)O)cn([C@@H]4C[C@@H]4F)c3c2Cl)CC12CC2 | 73.5% (inactive) | –
63 | Cc1onc(-c2c(Cl)cccc2Cl)c1C(=O)Cl | 65.9% (inactive) | –
64 | C=CC(=O)Nc1cc(Nc2nccc(-c3cn(C)c4ccccc34)n2)c(OC)cc1N(C)CCN(C)C | – | 0.934 µM (active)
65 | CCCCCCCCCCCCCCCC[N+](C)(C)CCN(Cc1ccc(OC)cc1)c1ncccn1 | – | 2.11 µM (active)
66 | O=C(NO)c1ccc(C2=Nc3ccccc3Oc3ccccc32)cc1 | – | 2.95 µM (active)
67 | O=C(NCCCNC(=O)c1ccc[nH]c1=O)c1cc(-c2ccccc2)on1 | – | 4.68 µM (active)
68 | O=C(O)CCC(=O)c1ccc(-c2ccccc2)cc1 | 82.9% (inactive) | –
69 | CNC(=O)c1cccc2cc(Oc3ccnc4cc(OCC5(N)CC5)c(OC)cc34)ccc12 | – | 14.8 µM (active) and 20.6 µM (active)
70 | Nc1ccc(S(=O)(=O)c2ccc(N)cc2)cc1 | 83% (inactive) | –
71 | CN(C)CCOc1ccc(-c2nc(-c3ccc4c(c3)CC/C4=N\O)c(-c3ccncc3)[nH]2)cc1 | – | 5.9 µM (active)
72 | Cc1cc(OCCCc2c3n(c4c(-c5c(C)nn(C)c5C)c(Cl)ccc24)[C@H](C)CN(c2cn(C)c4ccc(C(=O)O)cc24)C3=O)cc(C)c1Cl | – | 0.662 µM (active)
73 | C[C@@H]1O[C@@H](OC[C@H]2O[C@@H](Oc3c(-c4ccc(O)c(O)c4)oc4cc(O)cc(O)c4c3=O)[C@H](O)[C@@H](O)[C@@H]2O)[C@H](O)[C@H](O)[C@H]1O | 80.6% (inactive) | –
74 | C=CC(=O)Nc1cccc(Nc2nc(Nc3ccc(NC4CN(CCF)C4)cc3OC)ncc2C(F)(F)F)c1 | – | 1.3 µM (active) and 1.48 µM (active)
75 | CC1=C(/C=C/C(C)=C/C=C/C(C)=C/C(=O)O)C(C)(C)CCC1 | – | 1.06 µM (active) and 468 nM (active)
76 | Nc1ccc(O)c([N+](=O)[O-])c1 | – | 0.0611 µM (active)
77 | O=C1OC(COc2ccccc2[N+](=O)[O-])CC1Cc1ccccc1 (stereo not given) | – | 13.2 µM (active)
78 | CC(C)=CCC/C(C)=C/CO | 60.6% (inactive) | –
79 | O=S(=O)(O)c1cc(I)c(O)c2ncccc12 | 79.4% (inactive) | –
80 | CC(C)(C)CC(C)(C)c1ccc(O)c(-n2nc3ccccc3n2)c1 | 84.6% (inactive) | –
